ELG1 genotox = induces genotoxicity in HEK293T cells with luciferase-tagged ELG1; HEK293T ELG1-luciferase reporter, luminescence, 16 h; Potency, µM (series often up to 46 µM), inactives show top-dose activity change, positive = activation, most hits filed as activators; 330,000 tested, 1.3% active; AID 504466; further: % of control where 0% means no effect; nearly all actives have a fitted effect of over 60% in size
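After overnight (16 hr) compound treatment at 37 °C, ELG1-luciferase HEK293T cells were lysed with ONE-Glo; luminescence quantified 30 min later at room temperature.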
SMN2 splice enh = enhancers of SMN2 splice variant expression | HEK293 SMN2-luciferase splicing reporter, luminescence, 30-36 h | Potency, µM (top dose mostly 46.1 µM), for inactives: at the highest dose activity change, positive = activation, most hits filed as activators | 210,000 tested, 2.8% active; further: % of control where 0% means no effect; nearly all actives have a fitted effect of over 55% in size
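HEK293 cells carry an SMN2 minigene-luciferase reporter in which exon 7 inclusion puts luciferase in frame. Cells were seeded at 2000 cells/well, attached for 10-12 hours, then exposed to compounds for 30-36 hours at 37C before ONE-Glo luminescence.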
ELG1 repair inh = blocks ELG1-dependent DNA repair in HEK293T cells; HEK293T ELG1-luciferase reporter, luminescence, 16 h; DNA damage induced by 5-fluorouridine; Potency, µM (highest dose often 46.1 µM), for the others: top-dose activity change, negative = inhibition, hits mostly inhibitors; 330,000 tested, 2.3% active; AID 504467; further: on the % scale 0 is the no-effect control and ±100 the full control effect; nearly all actives have a fitted effect of over 55% in size
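Step one: seed 2,000 cells per well. Step two: pin-transfer compound or DMSO alongside 5-fluorouridine. Step three: incubate 16 hr, 37 °C, 5% CO2. Step four: add ONE-Glo, wait 30 min, read luminescence.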
NPC1 prom act = activators of NPC1 promoter; Huh7 NPC1 promoter luciferase reporter, 24 h; 320,000 tested, 2.4% active; Potency, µM (top dose mostly 9.22 µM), without a hit: top-dose activation, hits mostly activators; further: % of control where 0% means no effect; nearly all actives have a fitted effect of over 60% in size
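Luminescence read-out of NPC1 promoter-driven luciferase in stably transfected Huh7 cells; compounds delivered in DMSO and left 24 h at 37C, 5% CO2, qHTS titration format.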
Rab9 prom act = Rab9 promoter activation; Huh7 Rab9 promoter-luciferase reporter, luminescence, 24 h; Potency, µM (doses to about 9.22 µM), without a hit: at the highest dose activation, negative = inhibition, most hits filed as activators; 320,000 tested, 2.8% active; further: % of control where 0% means no effect; nearly all actives have a fitted effect of over 60% in size
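Luminescence read-out: Huh7 cells stably expressing Rab9-luciferase, treated 24 h with compound at 37 °C, then lysed with luciferase reagent for 10 min at ambient before reading.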
FLuc counter = inhibits or activates purified firefly luciferase, miR-21 counter-screen. P08659. purified FLuc, Km substrates, luminescence inhibition. Potency, µM (series often up to 57.5 µM), without a hit: at the top dose activity change, negative = inhibition, actives largely listed as inhibitors. 360,000 tested, 6.9% active. AID 588342;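 further: plate controls were vehicle for no effect and reference inhibitor for full effect; nearly all actives have a fitted effect of over 55% in size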
Target sequence (P08659 whole entry, looked up): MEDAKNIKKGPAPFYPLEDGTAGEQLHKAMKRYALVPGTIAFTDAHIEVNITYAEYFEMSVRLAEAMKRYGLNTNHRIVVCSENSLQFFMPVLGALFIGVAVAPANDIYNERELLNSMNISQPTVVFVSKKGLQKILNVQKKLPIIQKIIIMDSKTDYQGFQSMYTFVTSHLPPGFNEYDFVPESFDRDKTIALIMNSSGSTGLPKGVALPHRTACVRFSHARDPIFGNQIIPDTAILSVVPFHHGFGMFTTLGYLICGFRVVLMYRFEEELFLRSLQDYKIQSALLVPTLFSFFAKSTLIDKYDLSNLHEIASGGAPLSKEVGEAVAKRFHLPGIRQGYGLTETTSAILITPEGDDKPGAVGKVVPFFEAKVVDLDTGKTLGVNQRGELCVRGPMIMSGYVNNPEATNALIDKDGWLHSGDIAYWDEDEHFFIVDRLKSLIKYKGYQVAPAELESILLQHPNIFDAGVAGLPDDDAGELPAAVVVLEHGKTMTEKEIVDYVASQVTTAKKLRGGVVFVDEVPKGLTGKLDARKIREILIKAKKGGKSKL
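Biochemical qHTS of compounds, final roughly 60 µM downward over six points, against 10 nM purified firefly luciferase using Km concentrations of substrates (10 uM D-luciferin, 10 uM ATP) in Tris acetate pH 7.5 buffer; luminescence output.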
* marks the source's active call; other numbers are inactive results; u = inconclusive; x = no result given; [ ] = remark or other dose. This is a sample that favours compounds with a hit; in the whole collection about 9.2% have one here. The call rests on the fitted dose curve; in most records, active means well fitted curve in the direction sought with a large enough effect; inconclusive means small, poorly fitted or top-dose-only effect, or another doubt; inactive means no such curve, though single readings can be large; an effect the other way counts as inactive or inconclusive. Potency means the concentration at half of the fitted maximal effect.

SMILES	ELG1 genotox	SMN2 splice enh	ELG1 repair inh	NPC1 prom act	Rab9 prom act	FLuc counter
C/C(=N/NS(=O)(=O)c1ccc(Br)cc1)c1ccc(NC(=O)c2ccc(C)o2)cc1	-0.5%	13.8%	26.4%	2.5%	6.9%	23.9µM*
Cc1cccc(-n2cc(CN(C)Cc3nccn3C)c(-c3cccc(F)c3)n2)c1	-5.2%	x	u	-2.6%	-3.8%	u
Cc1ccc(S(=O)(=O)NC(=O)N(C)C2CCCCC2)cc1	0.0%	x	-4.1%	-0.5%	-7.3%	-1.7%
O=C(NCc1ccncc1)C(=O)N/N=C/c1ccc(OCc2ccccc2)cc1	u	3.5%	u	-8.0%	-1.8%	1.9%
O=C(O)/C=C/C(=O)Nc1ccc(C(=O)c2ccccc2)cc1	-2.2%	x	u	-4.4%	-1.3%	3.0%
C(=N\NCc1ccccc1)/c1ccc2nccnc2c1	u	x	u	3.55µM*	2.51µM*	12µM*
COc1ccc(Nc2ncnc3c2cnn3-c2ccc(C)cc2)cc1Cl	x	x	x	x	x	23.9µM*
CCOC(=O)CCCNC(=O)N1CCc2nc(-c3ccccc3)c3c(c2C1)CO[C@@H](C)C3	x	6.3%[9.22 µM]	x	x	x	x
O=C(Nc1cccc(NC(=O)c2cccs2)c1)c1ccc(Br)o1	-1.4%	x	-24.3%	-1.1%	3.7%	23.9µM*
Cc1nc2nc(-c3ccccc3)cc(=O)n2[nH]1	u	u	u	17.0%	17.0%	7.57µM*
CCCC1=NN2C(=N)/C(=C\c3cc(C)n(Cc4ccccc4)c3C)C(=O)N=C2S1	-3.8%	x	-7.0%	0.0%	-6.2%	u
O=C(O)c1ccc(/C=N/NC(=O)c2cc(-c3ccc4c5c(cccc35)CC4)n[nH]2)cc1	-1.6%	4.1%	-6.4%	-4.4%	-6.6%	21.3µM*
CC(=O)N/C(=N/c1nc(C)cc(C)n1)Nc1cccc(C)c1	-0.3%	x	-27.0%	0.1%	-3.6%	-0.2%
CC1CCCCC1NC(=O)CN1C(=O)NC(C)(c2cccc(Br)c2)C1=O (stereo not drawn)	-1.5%	x	4.8%	-1.4%	0.3%	x
O=C(Nc1cc2c(cc1Cl)OCCCO2)c1ccc(F)cc1	u	7.94µM*	u	u	2.82µM*	12µM*
CC1CCN(C(=O)C2CCN(c3ncnc4c3nc3n4CCCCC3)CC2)CC1	-7.5%	x	-2.6%	-2.8%	0.0%	-1.8%
COc1ccccc1C(=O)NCCC(=O)NC1CCCCCC1	2.9%	x	u	x	x	x
O=C(Cc1nnc(NC(=O)Nc2ccc(Cl)cc2)s1)NCc1ccccc1	6.3%	-2.5%	8.8%	-0.6%	-7.8%	-2.7%
CCOC(=O)c1ccc(NC(=O)C2CC(O)CN2S(=O)(=O)c2ccc(C)cc2)cc1 (stereo not drawn)	-1.3%	x	u	x	x	x
COc1ccc(OC)c(CCNC(=O)CCn2nc(C)c3c(C)n(-c4ccccc4)nc3c2=O)c1	-3.0%	x	-20.8%	-3.4%	-2.2%	0.1%
O=C(c1ccco1)N1CCN(C(=S)Nc2ccccc2C(F)(F)F)CC1	-12.0%	x	20.6µM*	1.0%	1.0%	-0.8%
Cc1ccc2c(c1)NC(=O)C(CC(=O)Nc1ccccc1Cl)O2 (stereo not drawn)	x	0.2%	x	x	x	0.7%
Cn1c(SCC(=O)c2ccccc2)nnc1-c1ccco1	u	14.3%	u	26.1%	u	21.3µM*
COc1ccc(CCNC(=O)c2cc(=O)c3cc(C)ccc3o2)cc1OC	-6.9%	x	u	-4.6%	-2.9%	-0.1%
CCc1ccc(NC(=O)CN2C(C(=O)OC)=C(c3ccccc3)c3ccccc3S2(=O)=O)cc1	x	-3.5%	x	x	x	-3.2%
SMILES	ELG1 genotox	SMN2 splice enh	ELG1 repair inh	NPC1 prom act	Rab9 prom act	FLuc counter
CCOc1ccc(N(CC(=O)Nc2ccc(C)cc2)S(C)(=O)=O)cc1	u	x	u	3.55µM*	0.891µM*	15.1µM*
COc1cc(OC)c(C(=O)Nc2ccc3ccccc3c2)cc1OC	u	x	u	u	2.51µM*	4.78µM*
COc1ccc(/C=C2\N=C(SC)NC2=O)cc1	x	1.6%	x	x	x	u
CC(=O)c1cccc(NC(=O)COc2cc(C)on2)c1	1.9%	x	19.7%	-4.4%	0.2%	-0.1%
COc1ccc(-c2cc(C(=O)N3CCCC(C(F)(F)F)C3)c3ccccc3n2)cc1 (stereo not drawn)	-6.3%	x	u	-0.7%	-7.1%	6.01µM*
CC(C)(C)NC(=O)NC(=O)COc1ccc(Br)cc1Br	2.06µM*	6.31µM*	u	1.26µM*	0.631µM*	0.675µM*
O=C(N/N=C/c1c[nH]c2ccccc12)c1cc(-c2ccc3ccccc3c2)n[nH]1	-12.4%	-28.3%	3.4%	-11.5%	-4.0%	9.53µM*
CC1(C(=O)NCCN2CCOCC2)C=CCN1C(=O)c1ccccc1 (stereo not drawn)	16.6%	u	u	11.7%	27.5%	23.9µM*
O=C(Nc1ccc2ccccc2c1)c1onc2c1CCCC2	u	8.91µM*	u	0.398µM*	0.562µM*	0.953µM*
CC1=C(C)CC(C(=O)Nc2nccs2)C(C(=O)O)C1 (stereo not drawn)	-0.3%	x	1.9%	-3.8%	-0.6%	-0.1%
O=C(NNc1nc2cc3c(cc2s1)OCO3)c1cccc(F)c1	-3.8%	18.5%	u	8.5%	3.2%	16.9µM*
N#C/C(=C\c1ccc(C(=O)O)cc1)c1ccccn1	-2.5%	6.0%	8.9%	-1.1%	-2.9%	-18.1%
COCC(=O)/C=C1\Sc2ccccc2N1C	15.9%	16.2%	u	1.2%	0.3%	-8.3%
O=C(c1cc(-c2cccc(O)c2)on1)N1CCOCC1	2.91µM*	u	u	u	u	6.75µM*
O=C(C1CCN(S(=O)(=O)c2ccccc2)CC1)N1CCc2ccccc21	-3.1%	x	-3.0%	21.5%	u	21.3µM*
COc1ccc(/C=N/NC(N)=S)cc1OC(=O)c1ccccc1	17.1%	12.9%	u	0.4%	-5.6%	0.5%
Cc1c(-c2cccc(NC(=O)Nc3ccccc3)c2)nc2ncccn12	x	x	x	x	x	19µM*
O=C(O)C1CSC(c2coc3ccccc3c2=O)N1 (stereo not drawn)	1.2%	19.4%	-1.4%	0.8%	-8.9%	3.3%
Cc1ccc(C(=O)/C=C2\NCC(C)NC2=O)cc1 (stereo not drawn)	u	14.5%	u	0.316µM*	0.316µM*	1.2µM*
O=C1CCC(c2ccccc2)=NN1c1nc2ccccc2s1	x	-12.9%[9.22 µM]	x	x	x	x
O=S(=O)(c1ccccc1F)N1CCN(c2nc(-c3cccnc3)nc3ccccc23)CC1	-5.5%	x	18.3µM*	-7.1%	-5.0%	5.0%
Cc1c(-c2nc(N)nc(Nc3ccccc3)n2)oc2ccccc12	7.31µM*	11.2µM*	u	1.41µM*	2.51µM*	4.78µM*

Bioassay records from PubChem BioAssay.
